According to PubChem BioAssay AID1508600 (Functional Genomics Laboratory (NCATS/FGL), 2020):
Screen size: about 53,000 sequences; about 3,700 (7%) were called active.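 How the source made its calls: active means gene knockdowns whose robust z-score for IL-1 alpha signal is at least 2 or at most -2, so actives lie on both sides; inactive means the rest.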 The entries come from a sample that favours actives as a whole.

assay: Components of the Cytosolic LPS Sensing Pathway: Gene Identification via Genome-wide siRNA Screen; conditions: RAW264.7 macrophages, IL-1a HTRF, actives lie on both sides, screened at 100 nM (by protocol), cells primed 5 h with Pam3CSK4 first;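 further: robust z of the log signal after scaling to non-targeting control siRNA wells of the plate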
Method in brief: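 Read-out: IL-1a HTRF on supernatant, divided by plate negative-control median ×100, log-transformed and converted to robust z-score. Cells were RAW264.7 given 100 nM siRNA, Pam3CSK4-primed 5 hours, then LipidA-transfected 24 hour.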

| Sequence | z-score |
| --- | --- |
| GGGUCCUAAGACUAUUGAUTT against Eif4g1 | 0.274 (inactive) |
| GAUUCUCAUCUCAAUAAGCTT against Serpinb9g | 0.439 (inactive) |
| GGUGCUGUAUUUGAUGUUATT against Nudt6 | 0.544 (inactive) |
| GGCUGCUUUACUGAAGUAATT against C2cd6 | 1.29 (inactive) |
| GGAGAAAAAAUUCUUAUCCTT against Prmt2 | -0.31 (inactive) |
| GCCUCUGAAAGUGUAAUUATT against Ccdc103 | 0.184 (inactive) |
| GGAUGAAACUAUUCAGCACTT against Chml | -0.635 (inactive) |
| CCAAGACUCUUUAUUCAACTT against Rasip1 | 0.774 (inactive) |
| GGAGCUAGUAUGUUCAACATT against Ubqln1 | -0.942 (inactive) |
| GGCAUCUUUUGAAACAAUATT against Ubxn8 | -1.04 (inactive) |
| GGGAGAAAGAUUGUAACUATT against 1110032A03Rik | -1.05 (inactive) |
| CCUACAGAUAGGUAUGUAGTT against Exo1 | -2.07 (active) |
| GGUCUUGGAUGCAAACGAUTT against Pcdhga2 | 0.518 (inactive) |
| GGCUUGAACACAAGAAAGCTT against Golim4 | -0.778 (inactive) |
| GCUGAUUGCCUCGGAGAAUTT against Shmt1 | -0.0766 (inactive) |
| GGCUGAGAAAACCAAAGGGTT against Cfdp1 | 1.9 (inactive) |
| GGCCUUCCAUACUACAACUTT against Zfp595 | 2.2 (active) |
| GGUAUGGAAGACAAAACCUTT against Nlrp1a | 0.61 (inactive) |
| GGCCUCAGUUGGACUUGAATT against Scn10a | -0.352 (inactive) |
| GGAUGGACCAUCAGCUUCATT against Olfr1152 | -2.25 (active) |
| GCUUACAGCACAACAACAUTT against Ubap1 | -0.00967 (inactive) |
| CGGUCAUUUGAAGUAGGAATT against Pwwp3a | 0.76 (inactive) |

| Sequence | z-score |
| --- | --- |
| GGAUCAUCUCCUCUACUCUTT against Olfr394 | -1.84 (inactive) |
| CGCAGAUGAUUAAGUUGGUTT against Olfr1000 | 0.961 (inactive) |
| GGUUUGAUGACAAAUACACTT against Spcs2 | 1.6 (inactive) |
| GGCAAAUAUUUCCAAGUACTT against Cpq | -1.57 (inactive) |
| CCUGUGGGACUCAAUGUUGTT against 2310039H08Rik | -0.722 (inactive) |
| CUCCCUGGCAUUAAUCCGUTT against Tepp | 0.0788 (inactive) |
| GGAGUUUGAUCAGAUCCUATT against Asf1b | 1.74 (inactive) |
| GGAUGCAGAAGCAACUUAATT against AA986860 | 1.91 (inactive) |
| GCAUACGAUGGGAAUUGUATT against Wdr5b | -1.6 (inactive) |
| GGGAUUCGAAGGACAAUAGTT against Vmn1r211 | -2.07 (active) |
| AUGCGUCCUUCACCAACGATT against Tmem158 | -3.28 (active) |
| GGUCUUCAGACCAGAAACATT against Hsd3b2 | -3.19 (active) |
| UACUACAACCGCACAGUGATT against Tmc6 | 0.522 (inactive) |
| CGGGAUAGACUAUAAGACUTT against Rab40c | 0.612 (inactive) |
| CAUCCCAGAGUGUUGUCUUTT against Olfr1325 | 1.97 (inactive) |
| GGCACAUCACUGCUUACCUTT against Rce1 | -1.73 (inactive) |
| GGGUUAAGCGCAAGUGUAATT against Degs2 | 0.331 (inactive) |
| CUUAAAGGAAUCCUGGUGGTT against Fam169b | 0.0229 (inactive) |
| GGUUUGUGUCUAAGGAAUUTT against Klhdc7a | -0.203 (inactive) |
| GCUCAAAACAAUCCACGCCTT against 1700006J14Rik | -0.47 (inactive) |
| GGUGUCUUUGCUCUUAAUUTT against Sike1 | 0.277 (inactive) |
| GGCUUGAAGCCCUAGUACUTT against Prss30 | 2.46 (active) |

| Sequence | z-score |
| --- | --- |
| GGAUAACUCACAAGAGUCUTT against Zdhhc16 | -0.296 (inactive) |
| GGUGAUGUAUAUUGAGUCUTT against Sdcbp2 | 0.149 (inactive) |
| GGAAGUCAAGAAAGUGGCCTT against H1f0 | -0.294 (inactive) |
| GCCUUGAUCCUACUGUAACTT against Amigo3 | 2.12 (active) |
| GCCAAACUGCGUCUGAAUGTT against Rras | 0.62 (inactive) |
| GGUACAGACCUUUGAAAUATT against Apobec2 | -0.125 (inactive) |
| GGAAAUCAGAAGAAGAACATT against Hars | 2.67 (active) |
| GGACAGCAAGAUGAAGAUGTT against Il17ra | -1.32 (inactive) |
| GGUCAAAGAGUUCUGUGAATT against Ppp2r1a | -0.79 (inactive) |
| CCUAGACAAUACUUGCCUGTT against Gpr180 | 0.873 (inactive) |
| GACACCACAGUCAAAUCUGTT against Agr2 | -2.26 (active) |
| GCCUAGAAAGUCUGAAUAATT against Ifng | 0.203 (inactive) |
| GGAGGAAGAACUGUCUUUGTT against Wasf1 | 0.221 (inactive) |
| GGAACAGACAGAGAACACATT against Tgm6 | 2.54 (active) |
| GGAAAUUUCAGUCGUAGUATT against Mgat4c | 0.642 (inactive) |
| GGACAUUGCAUUGCUCAUGTT against Sec1 | -0.526 (inactive) |
| GGCCAUAACACAAAUGUAGTT against Prpf4 | 0.554 (inactive) |
| GCAGCUCUAGGUGUUCAGUTT against Gjc3 | 0.955 (inactive) |
| GGCAAAUUAGCUAGUAUCATT against Rai2 | -2.2 (active) |
| GGGAAGAGAAUGAGAUAAATT against F7 | 3.22 (active) |
| GGUGGAAUGAUAGUGUUCATT against Neurl1b | 1.67 (inactive) |
| GGUUAUCAGUUGCAUUGUUTT against Gpr37l1 | 0.809 (inactive) |

| Sequence | z-score |
| --- | --- |
| GGCUGGUGCUGAAUAUCUUTT against Bnip5 | 0.507 (inactive) |
| AGAACGGAACCAUAGGGAATT against Cmc2 | -0.897 (inactive) |
| GCUCCUGAACUAAUACAAGTT against Melk | 5 (active) |
| GCUCUACAGUAGAACAAACTT against Efcab5 | 1.18 (inactive) |
| CGCUUUAGUGACUUUCAAATT against Metrnl | -0.583 (inactive) |
| CGUCUCCAUAGAUCUAGAUTT against Creb3 | -0.748 (inactive) |
| CCAUAGGUAUGUUAAUCGATT against Polr1b | -0.426 (inactive) |
| GGAGAAAUAGAUUCAGUGATT against Cep170 | -0.839 (inactive) |
| GGUGUCCGUAAAUGGAGUGTT against A430033K04Rik | 0.809 (inactive) |
| GGCAGUGAGAGUCACAAGATT against Cdipt | -1.74 (inactive) |
| GGACUUAUGAGCAAAUAAATT against Rprd1a | 0.494 (inactive) |
| GGCAGUGCCAAUGAACAAGTT against Elob | 0.591 (inactive) |
| GGAGAUAUUAUUGUUCAGATT against Cemip2 | -0.337 (inactive) |
| GCCCGUAUAGGUAUUGGUCTT against Mpg | 2.06 (active) |
| CCCAUAUUAAUUAUGGCGUTT against Hadha | -0.189 (inactive) |
| GGGUUUCACCCAAAGCCUUTT against Zfp354c | -1.41 (inactive) |
| GCUUCAGCCAUUUCACCUUTT against Rnaseh2c | 0.108 (inactive) |
| GGUCAAUUCUUUGUGAUGATT against Usf1 | -0.609 (inactive) |
| GGUAGAAUACCUUCAGAUUTT against Ercc4 | 2.81 (active) |
| GGUAUAGCCACAGGUACAUTT against Phxr5 | -0.368 (inactive) |
| GCCAGUGUUGGUUAUAAAATT against Isg15 | 0.673 (inactive) |
| GGAAAAUGACACAGGUAUCTT against Entpd2 | -0.103 (inactive) |

| Sequence | z-score |
| --- | --- |
| CGUAUAAUAACUCCUUAUCTT against Hoxa1 | 2.17 (active) |
| CCAUUACUUCUGUGACCUCTT against Olfr32 | -0.289 (inactive) |
| GCACGAAUGCCUUUUUAGATT against Mphosph8 | 0.32 (inactive) |
| GGAACUCACCCUCAGCUUGTT against Tmem260 | 0.313 (inactive) |
| GUAUGUUCAUAUGGUUUUCTT against Swi5 | 2.33 (active) |
| GGAUCUUCCUGGAUGCCAATT against Hps1 | -2.61 (active) |
| GGAGAGAGGGAAAAAAGAATT against Sox4 | -0.317 (inactive) |
| CCGAUGACAAUCGGCCCUUTT against Gja8 | 0.74 (inactive) |
| GGUCUUUUGUAAAAACCCUTT against Sytl2 | 0.099 (inactive) |
| GCCAACCCUGAAAACCCUUTT against Gc | -2.54 (active) |
| CCCAAGCCUACCUUACGAGTT against Hipk2 | -1.67 (inactive) |
| GGUGCUGCUGAGAUUUUUCTT against Pxt1 | 0.555 (inactive) |
| GCCUUAAGUGUUCAUGUAATT against Vhl | -0.872 (inactive) |
| GGAAAUGUUCUUCAUGUCATT against 1110038F14Rik | -1.95 (inactive) |
| GGAAGAUUUCUUCAAACGCTT against Lhx4 | -0.167 (inactive) |
| CGAUGGUGAUUCCCAUGUUTT against Olfr996 | 0.529 (inactive) |
| GCCUAGUGACCCUUUACUATT against Stx1a | 0.51 (inactive) |
| GGUCGUCGUGAGAUCUUAUTT against Prlhr | -0.342 (inactive) |
| GGCUAUUUUGGCUUGUAAATT against Jam2 | -0.504 (inactive) |
